Values without a mark were called inactive.
Experiments:
Experiment in all cases: log2 ratio of Biotin-Ahx-Ub-VS probe labelling (fragment/DMSO); higher = less target engagement (more negative = stronger competition), active = hit call of the paper (q ≤ 0.05, log2 ratio ≤ -1)
Details in all cases: compound concentration: 200 uM; treatment time: 3 h
USP19 = target: T1, USP19 (UniProt O94966)
T1 sequence (whole entry): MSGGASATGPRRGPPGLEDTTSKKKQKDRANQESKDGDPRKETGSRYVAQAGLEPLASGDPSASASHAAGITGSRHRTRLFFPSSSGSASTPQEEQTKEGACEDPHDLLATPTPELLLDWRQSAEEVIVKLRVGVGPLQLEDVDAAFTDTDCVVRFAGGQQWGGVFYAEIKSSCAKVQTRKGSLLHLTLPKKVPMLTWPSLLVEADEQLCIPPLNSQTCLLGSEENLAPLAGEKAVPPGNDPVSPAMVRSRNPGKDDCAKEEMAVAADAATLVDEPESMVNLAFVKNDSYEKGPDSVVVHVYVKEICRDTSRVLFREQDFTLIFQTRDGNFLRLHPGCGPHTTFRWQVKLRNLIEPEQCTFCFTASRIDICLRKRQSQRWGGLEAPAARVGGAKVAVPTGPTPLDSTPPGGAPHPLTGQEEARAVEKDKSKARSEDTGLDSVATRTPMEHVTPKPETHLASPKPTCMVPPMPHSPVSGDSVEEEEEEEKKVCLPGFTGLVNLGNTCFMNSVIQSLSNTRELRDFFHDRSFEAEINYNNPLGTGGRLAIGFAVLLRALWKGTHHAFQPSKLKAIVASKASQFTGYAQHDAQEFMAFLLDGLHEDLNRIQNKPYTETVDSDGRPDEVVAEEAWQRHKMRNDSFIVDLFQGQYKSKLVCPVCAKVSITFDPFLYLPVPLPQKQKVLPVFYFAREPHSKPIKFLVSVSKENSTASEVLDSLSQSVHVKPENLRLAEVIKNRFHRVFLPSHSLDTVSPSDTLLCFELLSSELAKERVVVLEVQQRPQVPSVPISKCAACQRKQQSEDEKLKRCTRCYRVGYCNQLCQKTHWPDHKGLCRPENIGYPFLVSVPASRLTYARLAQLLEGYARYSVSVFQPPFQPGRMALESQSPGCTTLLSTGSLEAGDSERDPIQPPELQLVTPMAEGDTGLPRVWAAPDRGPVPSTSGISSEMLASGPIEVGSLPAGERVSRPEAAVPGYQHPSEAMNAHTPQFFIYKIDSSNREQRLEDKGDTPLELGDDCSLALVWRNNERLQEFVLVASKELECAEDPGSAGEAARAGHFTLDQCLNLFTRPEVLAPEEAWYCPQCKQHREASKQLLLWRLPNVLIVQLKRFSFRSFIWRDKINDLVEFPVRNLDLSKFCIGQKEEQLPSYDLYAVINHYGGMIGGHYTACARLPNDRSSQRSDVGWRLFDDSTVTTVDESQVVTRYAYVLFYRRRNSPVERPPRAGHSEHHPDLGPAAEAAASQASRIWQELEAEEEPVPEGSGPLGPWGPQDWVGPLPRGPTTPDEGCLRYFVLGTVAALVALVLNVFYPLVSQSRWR
Summary of the method: (§1)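 Each value is an average log2 ratio of fragment to vehicle, tested by unpaired t-test. The underlying Spectronaut label-free quantities were global-median-normalised, and only proteins with ≥2 unique peptides were included. Triplicate HEK293T lysate samples (495 µg) were exposed to fragment at 200 µM or vehicle for 3 h, then to Biotin-Ahx-Ub-VS at 0.5 µM final for 1 h, before NeutrAvidin enrichment of labelled DUBs, LysC and trypsin digestion, and diaPASEF LC-MS/MS.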

USP24 = USP24 (UniProt Q9UPU5)
Summary of the method: as §1

USP25 = target: T2, USP25 (UniProt Q9UHP3)
T2 sequence (whole entry): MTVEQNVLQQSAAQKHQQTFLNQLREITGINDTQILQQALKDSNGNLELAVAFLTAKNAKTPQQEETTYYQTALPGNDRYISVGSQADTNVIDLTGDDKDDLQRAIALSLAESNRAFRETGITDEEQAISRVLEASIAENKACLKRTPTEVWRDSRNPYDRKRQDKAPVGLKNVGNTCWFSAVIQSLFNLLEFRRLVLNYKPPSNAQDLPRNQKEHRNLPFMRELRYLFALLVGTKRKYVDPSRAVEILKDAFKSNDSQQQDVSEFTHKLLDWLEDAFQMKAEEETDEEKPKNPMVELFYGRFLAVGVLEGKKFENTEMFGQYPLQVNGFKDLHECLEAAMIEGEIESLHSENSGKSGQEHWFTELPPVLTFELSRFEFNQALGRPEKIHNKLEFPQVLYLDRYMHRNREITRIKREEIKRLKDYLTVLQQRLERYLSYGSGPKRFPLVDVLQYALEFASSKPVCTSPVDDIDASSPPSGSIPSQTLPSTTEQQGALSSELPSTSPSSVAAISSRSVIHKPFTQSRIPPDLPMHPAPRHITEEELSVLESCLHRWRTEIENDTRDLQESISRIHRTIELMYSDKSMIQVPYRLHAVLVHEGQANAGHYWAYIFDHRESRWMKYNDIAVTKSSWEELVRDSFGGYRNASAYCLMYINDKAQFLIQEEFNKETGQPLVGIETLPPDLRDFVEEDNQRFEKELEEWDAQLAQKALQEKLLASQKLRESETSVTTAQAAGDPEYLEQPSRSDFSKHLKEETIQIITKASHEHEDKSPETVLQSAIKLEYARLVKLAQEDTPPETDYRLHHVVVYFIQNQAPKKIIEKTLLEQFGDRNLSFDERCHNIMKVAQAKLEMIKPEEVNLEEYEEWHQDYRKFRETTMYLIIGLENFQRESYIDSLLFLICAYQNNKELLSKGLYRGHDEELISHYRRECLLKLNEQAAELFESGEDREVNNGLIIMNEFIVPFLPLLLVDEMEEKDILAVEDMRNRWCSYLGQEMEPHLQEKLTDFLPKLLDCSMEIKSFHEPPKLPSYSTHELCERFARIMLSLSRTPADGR
Summary of the method: as §1

USP28 = target: T3, USP28 (UniProt Q96RU2)
T3 sequence (whole entry): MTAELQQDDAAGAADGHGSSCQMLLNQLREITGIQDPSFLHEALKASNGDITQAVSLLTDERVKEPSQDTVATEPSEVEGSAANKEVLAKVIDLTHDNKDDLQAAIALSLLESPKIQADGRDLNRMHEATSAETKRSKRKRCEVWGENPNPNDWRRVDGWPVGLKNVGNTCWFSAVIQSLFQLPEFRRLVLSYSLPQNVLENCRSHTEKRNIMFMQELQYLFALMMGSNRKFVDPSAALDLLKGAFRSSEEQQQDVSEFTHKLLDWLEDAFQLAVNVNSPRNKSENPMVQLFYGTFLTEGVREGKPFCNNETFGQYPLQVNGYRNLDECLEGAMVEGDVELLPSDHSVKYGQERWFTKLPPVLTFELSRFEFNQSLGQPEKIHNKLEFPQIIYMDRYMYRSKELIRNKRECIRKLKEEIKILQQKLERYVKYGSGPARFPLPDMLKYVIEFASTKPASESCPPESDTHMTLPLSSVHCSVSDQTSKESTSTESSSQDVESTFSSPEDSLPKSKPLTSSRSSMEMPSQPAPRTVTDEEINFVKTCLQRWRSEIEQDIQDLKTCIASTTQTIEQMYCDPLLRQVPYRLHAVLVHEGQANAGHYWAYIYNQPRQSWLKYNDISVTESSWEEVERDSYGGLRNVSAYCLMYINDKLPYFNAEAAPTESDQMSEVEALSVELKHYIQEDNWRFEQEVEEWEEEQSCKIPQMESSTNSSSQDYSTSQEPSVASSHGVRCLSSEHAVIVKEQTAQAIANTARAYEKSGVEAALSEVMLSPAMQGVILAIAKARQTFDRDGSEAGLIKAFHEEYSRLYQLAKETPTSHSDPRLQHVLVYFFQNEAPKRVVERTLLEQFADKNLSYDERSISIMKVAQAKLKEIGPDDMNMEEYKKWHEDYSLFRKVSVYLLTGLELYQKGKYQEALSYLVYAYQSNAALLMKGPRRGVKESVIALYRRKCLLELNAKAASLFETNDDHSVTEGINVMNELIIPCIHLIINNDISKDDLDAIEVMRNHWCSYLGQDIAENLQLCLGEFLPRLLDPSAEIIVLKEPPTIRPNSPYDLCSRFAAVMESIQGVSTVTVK
Summary of the method: as §1

Chain of USP24 (Q9UPU5 whole entry): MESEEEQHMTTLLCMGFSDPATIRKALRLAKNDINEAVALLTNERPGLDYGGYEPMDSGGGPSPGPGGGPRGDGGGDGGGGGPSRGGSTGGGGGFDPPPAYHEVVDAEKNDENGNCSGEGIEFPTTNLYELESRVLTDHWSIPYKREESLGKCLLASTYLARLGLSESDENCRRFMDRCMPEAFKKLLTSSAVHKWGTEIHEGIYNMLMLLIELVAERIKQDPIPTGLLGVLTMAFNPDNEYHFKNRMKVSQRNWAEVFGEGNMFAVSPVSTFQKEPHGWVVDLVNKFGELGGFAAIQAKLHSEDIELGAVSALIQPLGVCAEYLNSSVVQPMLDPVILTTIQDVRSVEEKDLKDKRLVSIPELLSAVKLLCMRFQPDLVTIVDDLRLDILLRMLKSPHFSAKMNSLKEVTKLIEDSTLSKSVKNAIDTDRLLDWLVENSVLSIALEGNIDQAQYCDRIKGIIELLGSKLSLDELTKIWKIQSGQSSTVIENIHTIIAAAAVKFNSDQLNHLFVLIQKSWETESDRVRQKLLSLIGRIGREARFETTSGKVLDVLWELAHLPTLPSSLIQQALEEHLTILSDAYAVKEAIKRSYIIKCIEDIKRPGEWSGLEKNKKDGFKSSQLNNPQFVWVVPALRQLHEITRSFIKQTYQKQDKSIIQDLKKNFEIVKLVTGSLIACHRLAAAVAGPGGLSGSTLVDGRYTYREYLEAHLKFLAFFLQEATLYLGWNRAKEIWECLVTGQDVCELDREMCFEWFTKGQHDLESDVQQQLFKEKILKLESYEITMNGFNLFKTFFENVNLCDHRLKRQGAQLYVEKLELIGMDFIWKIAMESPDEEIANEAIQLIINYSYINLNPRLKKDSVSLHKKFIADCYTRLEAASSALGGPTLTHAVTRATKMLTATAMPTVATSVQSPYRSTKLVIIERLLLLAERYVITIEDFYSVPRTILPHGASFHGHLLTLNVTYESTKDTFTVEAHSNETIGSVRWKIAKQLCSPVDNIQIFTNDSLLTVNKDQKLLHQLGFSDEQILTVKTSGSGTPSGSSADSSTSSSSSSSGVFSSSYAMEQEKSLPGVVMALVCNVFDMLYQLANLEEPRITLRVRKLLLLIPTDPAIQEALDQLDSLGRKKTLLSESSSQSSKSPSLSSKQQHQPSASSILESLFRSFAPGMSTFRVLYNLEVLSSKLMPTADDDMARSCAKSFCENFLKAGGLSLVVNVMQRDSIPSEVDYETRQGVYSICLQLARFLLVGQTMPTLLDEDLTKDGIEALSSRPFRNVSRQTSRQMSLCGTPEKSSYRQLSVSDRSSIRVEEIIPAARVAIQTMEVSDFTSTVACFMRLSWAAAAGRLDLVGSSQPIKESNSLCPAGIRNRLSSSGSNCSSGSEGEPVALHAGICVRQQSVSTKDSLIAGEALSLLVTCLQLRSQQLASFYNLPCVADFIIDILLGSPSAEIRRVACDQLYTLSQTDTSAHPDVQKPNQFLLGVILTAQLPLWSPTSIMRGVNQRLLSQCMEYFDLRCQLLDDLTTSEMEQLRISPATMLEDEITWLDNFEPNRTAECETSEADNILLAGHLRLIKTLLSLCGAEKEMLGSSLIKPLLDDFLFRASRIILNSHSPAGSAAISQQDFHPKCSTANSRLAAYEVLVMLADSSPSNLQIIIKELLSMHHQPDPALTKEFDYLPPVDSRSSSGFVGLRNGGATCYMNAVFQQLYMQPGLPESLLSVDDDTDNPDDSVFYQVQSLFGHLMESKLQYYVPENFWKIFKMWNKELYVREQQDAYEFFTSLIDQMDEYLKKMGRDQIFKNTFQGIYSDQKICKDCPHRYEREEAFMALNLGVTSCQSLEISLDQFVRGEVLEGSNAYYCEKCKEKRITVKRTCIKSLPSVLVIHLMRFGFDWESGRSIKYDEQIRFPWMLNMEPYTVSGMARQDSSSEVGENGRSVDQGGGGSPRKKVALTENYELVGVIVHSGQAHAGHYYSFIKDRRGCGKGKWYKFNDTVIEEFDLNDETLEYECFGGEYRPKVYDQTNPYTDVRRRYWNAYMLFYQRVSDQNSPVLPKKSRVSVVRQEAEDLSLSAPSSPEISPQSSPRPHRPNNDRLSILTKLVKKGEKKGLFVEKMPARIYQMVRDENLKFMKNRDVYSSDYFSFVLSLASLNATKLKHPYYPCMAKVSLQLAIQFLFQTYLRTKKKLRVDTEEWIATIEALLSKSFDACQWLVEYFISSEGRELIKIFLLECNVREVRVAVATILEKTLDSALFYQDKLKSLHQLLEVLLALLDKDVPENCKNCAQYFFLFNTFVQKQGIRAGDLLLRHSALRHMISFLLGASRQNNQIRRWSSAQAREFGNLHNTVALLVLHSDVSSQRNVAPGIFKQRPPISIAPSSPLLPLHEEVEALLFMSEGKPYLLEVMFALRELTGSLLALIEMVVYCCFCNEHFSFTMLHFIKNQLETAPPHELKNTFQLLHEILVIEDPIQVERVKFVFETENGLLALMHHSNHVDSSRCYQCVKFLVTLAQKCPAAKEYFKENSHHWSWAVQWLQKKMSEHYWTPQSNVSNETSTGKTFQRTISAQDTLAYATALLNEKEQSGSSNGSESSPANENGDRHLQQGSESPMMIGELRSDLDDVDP

Question: For `COc1cc(Cl)c(C)cc1NC(=O)CCl`, which “log2 ratio of Biotin-Ahx-Ub-VS probe labelling” value (“log2 ratio” below) (USP19) is on record?
Answer: -0.357

Question: What about the “log2 ratio” value (USP24) of the same molecule?
Answer: -1.3 (active)

Question: And the “log2 ratio” value (USP25)?
Answer: -0.839

Question: And the “log2 ratio” value (USP28)?
Answer: -0.742

Source: the supplement of paper PMC11732987, “Enantioselective OTUD7B fragment discovery through chemoproteomics screening and high-throughput optimisation” (Communications Chemistry, 2025)
